Assay results from ChEMBL document CHEMBL2218924, “A broad activity screen in support of a chemogenomic map for kinase signalling research and drug discovery” (Biochem J, 2013).

What was measured:
[1] = target: Tyrosine-protein kinase SYK (Homo sapiens) (UniProt P43405); settings: at 10 µM
[2] = target: T1, Mitogen-activated protein kinase kinase kinase 7 (Homo sapiens) (UniProt O43318); settings: at 10 µM
T1 sequence (whole entry): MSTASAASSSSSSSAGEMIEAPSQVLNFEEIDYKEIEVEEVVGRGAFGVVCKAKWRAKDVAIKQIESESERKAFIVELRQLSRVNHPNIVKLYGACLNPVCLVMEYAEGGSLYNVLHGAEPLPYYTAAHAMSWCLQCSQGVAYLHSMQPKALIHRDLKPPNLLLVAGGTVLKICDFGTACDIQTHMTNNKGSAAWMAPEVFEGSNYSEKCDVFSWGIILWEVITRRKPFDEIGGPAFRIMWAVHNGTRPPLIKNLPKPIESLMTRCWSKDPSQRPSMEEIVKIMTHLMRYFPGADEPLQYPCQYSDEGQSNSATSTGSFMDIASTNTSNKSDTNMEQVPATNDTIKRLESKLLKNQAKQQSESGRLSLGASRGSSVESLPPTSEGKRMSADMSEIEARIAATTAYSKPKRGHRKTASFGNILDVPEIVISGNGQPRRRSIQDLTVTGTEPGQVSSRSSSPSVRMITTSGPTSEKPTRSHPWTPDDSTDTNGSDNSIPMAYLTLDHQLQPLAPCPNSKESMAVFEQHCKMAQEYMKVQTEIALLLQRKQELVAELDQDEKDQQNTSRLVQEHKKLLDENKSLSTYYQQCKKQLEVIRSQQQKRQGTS

[3] = target: T2, Serine/threonine-protein kinase TAO3 (Homo sapiens) (UniProt Q9H2K8); settings: at 1 µM
T2 sequence (whole entry): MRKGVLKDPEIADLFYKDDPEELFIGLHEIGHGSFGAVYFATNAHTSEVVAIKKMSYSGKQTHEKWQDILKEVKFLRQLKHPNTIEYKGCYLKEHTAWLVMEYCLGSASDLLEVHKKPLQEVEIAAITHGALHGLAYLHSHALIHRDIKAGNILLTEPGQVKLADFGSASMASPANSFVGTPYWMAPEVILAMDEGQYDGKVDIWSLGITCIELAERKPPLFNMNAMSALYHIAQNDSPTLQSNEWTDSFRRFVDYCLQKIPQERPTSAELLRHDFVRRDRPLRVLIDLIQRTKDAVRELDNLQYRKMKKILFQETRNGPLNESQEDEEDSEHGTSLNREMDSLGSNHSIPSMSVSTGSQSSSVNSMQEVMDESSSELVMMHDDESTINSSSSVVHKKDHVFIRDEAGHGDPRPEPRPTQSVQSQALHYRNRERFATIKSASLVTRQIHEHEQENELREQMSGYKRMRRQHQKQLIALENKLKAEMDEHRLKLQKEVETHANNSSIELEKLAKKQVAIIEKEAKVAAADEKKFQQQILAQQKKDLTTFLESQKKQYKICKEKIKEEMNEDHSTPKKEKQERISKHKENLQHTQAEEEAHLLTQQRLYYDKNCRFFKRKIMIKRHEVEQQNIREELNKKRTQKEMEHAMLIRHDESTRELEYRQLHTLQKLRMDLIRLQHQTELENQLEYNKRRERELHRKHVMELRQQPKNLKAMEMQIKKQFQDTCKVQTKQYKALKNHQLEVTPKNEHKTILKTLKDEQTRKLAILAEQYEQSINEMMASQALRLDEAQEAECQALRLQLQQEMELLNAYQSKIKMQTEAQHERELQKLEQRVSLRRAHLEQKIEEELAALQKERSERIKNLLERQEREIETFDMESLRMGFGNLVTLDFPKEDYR

[4] = target: T2, Serine/threonine-protein kinase TAO3 (Homo sapiens); settings: at 10 µM
[5] = target: T3, Serine/threonine-protein kinase TBK1 (Homo sapiens) (UniProt Q9UHD2); settings: at 1 µM
T3 sequence (whole entry): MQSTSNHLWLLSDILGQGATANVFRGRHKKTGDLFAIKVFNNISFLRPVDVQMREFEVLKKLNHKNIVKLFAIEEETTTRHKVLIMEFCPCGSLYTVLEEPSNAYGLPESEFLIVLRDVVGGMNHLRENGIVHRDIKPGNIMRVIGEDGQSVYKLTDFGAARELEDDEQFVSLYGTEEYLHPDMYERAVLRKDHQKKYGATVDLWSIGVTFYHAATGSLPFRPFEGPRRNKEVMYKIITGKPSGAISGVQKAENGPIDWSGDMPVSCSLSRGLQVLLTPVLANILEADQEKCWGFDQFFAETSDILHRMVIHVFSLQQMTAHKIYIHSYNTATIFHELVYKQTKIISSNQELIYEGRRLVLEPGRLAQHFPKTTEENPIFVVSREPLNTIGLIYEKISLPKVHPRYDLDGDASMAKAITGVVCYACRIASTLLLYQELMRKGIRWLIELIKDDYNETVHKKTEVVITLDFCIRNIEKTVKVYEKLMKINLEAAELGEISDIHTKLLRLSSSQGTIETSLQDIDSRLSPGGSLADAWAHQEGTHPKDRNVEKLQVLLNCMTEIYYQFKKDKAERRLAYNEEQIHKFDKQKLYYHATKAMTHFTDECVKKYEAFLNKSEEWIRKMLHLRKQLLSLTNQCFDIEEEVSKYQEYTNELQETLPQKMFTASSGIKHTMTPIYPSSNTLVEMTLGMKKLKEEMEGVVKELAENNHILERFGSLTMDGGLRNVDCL

[6] = target: T3, Serine/threonine-protein kinase TBK1 (Homo sapiens); settings: at 10 µM
[7] = target: T4, TGF-beta receptor type-1 (Homo sapiens) (UniProt P36897); settings: at 1 µM
T4 sequence (whole entry): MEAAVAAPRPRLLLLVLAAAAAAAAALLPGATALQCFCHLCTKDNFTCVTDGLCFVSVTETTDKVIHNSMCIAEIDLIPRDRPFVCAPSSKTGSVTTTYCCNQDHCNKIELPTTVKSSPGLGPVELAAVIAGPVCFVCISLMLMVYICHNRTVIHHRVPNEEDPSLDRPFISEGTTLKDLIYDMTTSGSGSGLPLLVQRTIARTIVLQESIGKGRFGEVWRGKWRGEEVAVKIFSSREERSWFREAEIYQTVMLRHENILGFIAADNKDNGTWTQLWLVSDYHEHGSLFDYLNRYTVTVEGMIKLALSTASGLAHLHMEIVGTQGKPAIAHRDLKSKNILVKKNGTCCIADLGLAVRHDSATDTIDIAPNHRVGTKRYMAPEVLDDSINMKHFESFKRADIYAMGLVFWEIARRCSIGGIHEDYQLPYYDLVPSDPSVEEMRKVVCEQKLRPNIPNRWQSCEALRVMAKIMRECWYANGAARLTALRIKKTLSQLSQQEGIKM

[8] = target: T4, TGF-beta receptor type-1 (Homo sapiens); settings: at 10 µM
[9] = target: T5, Inhibitor of nuclear factor kappa-B kinase subunit alpha (Homo sapiens) (UniProt O15111); settings: at 1 µM
T5 sequence (whole entry): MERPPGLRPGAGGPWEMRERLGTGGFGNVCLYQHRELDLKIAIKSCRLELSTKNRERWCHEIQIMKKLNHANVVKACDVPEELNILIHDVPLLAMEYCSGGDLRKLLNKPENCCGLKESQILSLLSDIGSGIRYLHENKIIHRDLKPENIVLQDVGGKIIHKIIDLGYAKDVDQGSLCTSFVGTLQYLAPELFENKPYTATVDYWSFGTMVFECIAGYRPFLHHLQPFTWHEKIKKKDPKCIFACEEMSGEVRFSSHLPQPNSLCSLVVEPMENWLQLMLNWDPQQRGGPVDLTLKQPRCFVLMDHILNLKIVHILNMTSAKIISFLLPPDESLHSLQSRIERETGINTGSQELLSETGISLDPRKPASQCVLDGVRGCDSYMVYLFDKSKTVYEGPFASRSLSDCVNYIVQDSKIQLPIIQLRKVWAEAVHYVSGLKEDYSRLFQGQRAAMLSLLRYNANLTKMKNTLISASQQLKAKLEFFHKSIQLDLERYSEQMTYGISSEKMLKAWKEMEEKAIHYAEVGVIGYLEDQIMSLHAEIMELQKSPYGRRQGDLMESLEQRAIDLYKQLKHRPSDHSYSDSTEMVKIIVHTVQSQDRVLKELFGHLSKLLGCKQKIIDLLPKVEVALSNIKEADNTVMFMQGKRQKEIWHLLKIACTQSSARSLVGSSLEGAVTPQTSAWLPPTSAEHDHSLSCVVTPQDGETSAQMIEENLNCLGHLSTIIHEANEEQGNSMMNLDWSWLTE

[10] = target: T5, Inhibitor of nuclear factor kappa-B kinase subunit alpha (Homo sapiens); settings: at 10 µM
[11] = target: T6, Inhibitor of nuclear factor kappa-B kinase subunit beta (Homo sapiens) (UniProt O14920); settings: at 1 µM
T6 sequence (whole entry): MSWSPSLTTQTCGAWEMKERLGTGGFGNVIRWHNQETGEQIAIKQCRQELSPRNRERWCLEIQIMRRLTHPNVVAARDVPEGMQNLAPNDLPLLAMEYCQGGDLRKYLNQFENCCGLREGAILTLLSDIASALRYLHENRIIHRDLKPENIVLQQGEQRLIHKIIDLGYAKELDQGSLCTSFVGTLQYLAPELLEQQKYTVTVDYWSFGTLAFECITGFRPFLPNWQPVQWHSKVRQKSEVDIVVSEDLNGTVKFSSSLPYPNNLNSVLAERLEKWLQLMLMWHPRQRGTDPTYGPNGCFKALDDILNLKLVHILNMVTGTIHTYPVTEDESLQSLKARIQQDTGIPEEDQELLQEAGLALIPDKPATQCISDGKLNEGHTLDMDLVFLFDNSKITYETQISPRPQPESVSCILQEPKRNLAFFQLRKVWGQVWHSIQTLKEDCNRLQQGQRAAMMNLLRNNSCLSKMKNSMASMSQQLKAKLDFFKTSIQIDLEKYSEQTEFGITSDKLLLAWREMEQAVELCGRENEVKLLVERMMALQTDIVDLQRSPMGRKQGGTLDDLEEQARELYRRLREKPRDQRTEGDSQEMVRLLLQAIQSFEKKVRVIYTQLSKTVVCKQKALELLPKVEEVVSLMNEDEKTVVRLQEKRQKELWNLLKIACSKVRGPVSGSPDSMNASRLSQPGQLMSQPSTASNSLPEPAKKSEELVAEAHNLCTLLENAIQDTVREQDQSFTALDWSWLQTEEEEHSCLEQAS

[12] = target: T6, Inhibitor of nuclear factor kappa-B kinase subunit beta (Homo sapiens); settings: at 10 µM
[13] = target: Insulin receptor (Homo sapiens) (UniProt P06213); settings: at 1 µM
Sequence of Insulin receptor (Homo sapiens) (P06213 28-758 limits assumed): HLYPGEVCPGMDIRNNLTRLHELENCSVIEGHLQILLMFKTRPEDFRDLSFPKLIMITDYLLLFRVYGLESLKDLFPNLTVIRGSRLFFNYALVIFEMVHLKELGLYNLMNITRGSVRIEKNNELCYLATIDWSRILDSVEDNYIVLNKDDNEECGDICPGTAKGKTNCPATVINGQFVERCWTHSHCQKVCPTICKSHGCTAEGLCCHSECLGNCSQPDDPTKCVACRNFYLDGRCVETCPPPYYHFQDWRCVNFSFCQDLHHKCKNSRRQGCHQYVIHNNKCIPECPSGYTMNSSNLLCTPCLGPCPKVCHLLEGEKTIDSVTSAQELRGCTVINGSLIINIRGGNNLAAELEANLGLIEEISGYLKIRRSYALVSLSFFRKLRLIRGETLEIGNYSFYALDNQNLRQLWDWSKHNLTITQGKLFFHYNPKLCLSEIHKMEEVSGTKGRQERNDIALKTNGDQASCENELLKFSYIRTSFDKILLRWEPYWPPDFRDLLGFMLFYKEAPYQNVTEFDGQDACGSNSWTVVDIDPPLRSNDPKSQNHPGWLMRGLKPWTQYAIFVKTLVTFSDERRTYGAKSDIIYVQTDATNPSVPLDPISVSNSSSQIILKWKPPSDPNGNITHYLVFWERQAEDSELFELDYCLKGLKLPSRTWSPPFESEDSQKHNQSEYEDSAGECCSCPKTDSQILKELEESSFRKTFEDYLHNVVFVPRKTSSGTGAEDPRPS
Sequence of Insulin receptor (Homo sapiens) (P06213 763-1382 limits assumed): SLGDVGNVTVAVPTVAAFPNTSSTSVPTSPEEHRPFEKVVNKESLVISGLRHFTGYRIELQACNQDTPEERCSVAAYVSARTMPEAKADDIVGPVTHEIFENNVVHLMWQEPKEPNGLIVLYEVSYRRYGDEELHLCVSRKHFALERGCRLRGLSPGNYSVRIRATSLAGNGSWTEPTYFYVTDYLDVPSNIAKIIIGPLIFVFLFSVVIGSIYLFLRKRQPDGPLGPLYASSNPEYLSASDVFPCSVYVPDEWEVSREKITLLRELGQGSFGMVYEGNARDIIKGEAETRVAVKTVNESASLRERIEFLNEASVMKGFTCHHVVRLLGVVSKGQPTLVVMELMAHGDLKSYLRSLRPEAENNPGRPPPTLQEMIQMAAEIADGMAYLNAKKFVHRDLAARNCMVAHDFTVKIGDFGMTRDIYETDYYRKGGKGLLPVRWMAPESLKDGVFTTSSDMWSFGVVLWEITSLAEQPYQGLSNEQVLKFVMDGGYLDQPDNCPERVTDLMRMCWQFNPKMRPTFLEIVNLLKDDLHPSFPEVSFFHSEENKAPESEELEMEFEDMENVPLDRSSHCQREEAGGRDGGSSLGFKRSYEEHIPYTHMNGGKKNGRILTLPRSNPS

N#Cc1cnc2cnc(NCc3cccnc3)cc2c1Nc1ccc(F)c(Cl)c1
residual activity [1]: 2%
residual activity [2]: 87%
residual activity [3]: 18%
residual activity [4]: 7%
residual activity [5]: 5%
residual activity [6]: 2%
residual activity [7]: 126%
residual activity [8]: 123%
residual activity [9]: 74%
residual activity [10]: 58%
residual activity [11]: 84%
residual activity [12]: 74%
residual activity [13]: 136%
